Test results as given in ChEMBL document CHEMBL3988442, “University of Dundee, Small-Polar-MMV Screening Library” (2021).
Screen size: about 69,000 compounds; about 950 (1.4%) showed an effect of 50% or more. The entries come from a sample that favours strong results as a whole.

test system: Mycobacterium tuberculosis; assay: Cornell M. t heat shock assay; assay type: functional, organism-based; parameters: dose or concentration left out as unconfirmed; also: in the data most compounds retested in dose-response had high values

| SMILES | Percent Effect [%] |
| --- | --- |
| CNC(=O)C1CN(c2ccc(F)cc2)CCN1.Cl (stereo unspecified) | -9.726 |
| COCC(=O)Nc1nn(Cc2ccc(F)cc2)cc1Cl | -26.17 |
| CC(C)NC(=O)N1CCC2(CCC(=O)N2CCN(C)C)CC1.O=C(O)C(F)(F)F | -12.81 |
| CC(C)COC(=O)N1CC(=O)N(CCCc2ccccc2)CC(O)C1 (stereo unspecified) | 54.63 |
| COc1c(CNC(c2ccccc2)c2ccc(F)cc2)c(C)nn1C (stereo unspecified) | -7.995 |
| COc1ccc2nc(C)c(C(=O)NCCN3CCS(=O)(=O)CC3)cc2c1 | 0.03382 |
| CN1CCCC1c1cccc(Cc2ccccc2F)n1 (stereo unspecified) | 69.94 |
| FC(F)(F)c1ccc2nc([C@H]3CCN(C4CCOCC4)C3)[nH]c2c1 | 5.789 |
| Cc1ccc(-c2nc(CN3CCc4cnc(C)nc4C3)no2)cc1 | 7.068 |
| Cl.Clc1ccc(-c2ccc(C3CNCCO3)nc2)cc1 (stereo unspecified) | 2.375 |
| Cc1noc(C(C)Nc2ccc(N3CCOCC3)cc2C)n1 (stereo unspecified) | 41.84 |
| CCc1cc(NC2CCN(S(C)(=O)=O)CC2)n2nc(C)c(C)c2n1 | 105.8 |
| COCC(=O)N1CCCC1c1cccc(Nc2ncc(C)s2)n1 (stereo unspecified) | 102.5 |
| CC/N=c1\nc(NCC)nc2n1C(O)(Nc1cc(C)ccc1C)CS2 (stereo unspecified) | 7.529 |
| N#Cc1cc(NC(=O)c2ccsc2)ccc1N1CCC(O)CC1 | 11.62 |
| CCCNC(=O)c1cn(C(C)(C)C)c2ncccc12 | 52.59 |
| O=C(c1nc(Cc2c[nH]c3ccccc23)no1)N1CCCCC1 | 12.78 |
| Cc1oncc1C(=O)N[C@@H]1CN(Cc2ccco2)C[C@@H]2CCCO[C@@H]21.O=C(O)C(F)(F)F | 4.265 |

| SMILES | Percent Effect [%] |
| --- | --- |
| CC(C)=CCN1C(=O)[C@H]2CC[C@@H]1CN(c1ncccn1)C2 | -39.45 |
| CC(C)C(=O)Nc1cc(C(C)(C)C)nn1-c1ccccn1 | 4.241 |
| CC(C)(C)c1cc(CN2C[C@H]3CC[C@@H]2CN(Cc2ccccn2)C3)n[nH]1 | 99.23 |
| Cc1noc(CS(=O)(=O)CC(=O)NC(C)c2ccccc2)n1 (stereo unspecified) | 70.08 |
| Cc1ccc(CN2C[C@@H]3CCN(Cc4cccnc4)C(=O)[C@H]3C2)s1.O=C(O)C(F)(F)F.O=C(O)C(F)(F)F | -19.89 |
| C[C@H](NC(=O)OC(C)(C)C)c1nnc(S(=O)(=O)Cc2cccc(F)c2)o1 | -6.703 |
| CN(C)[C@@H]1CN(Cc2ccccc2O)C[C@H]1c1cn(C)c2ccccc12.Cl | 12.04 |
| Cc1cccc(CN2CCC3(CCN(c4ncccn4)C3)C2=O)c1 (stereo unspecified) | -17.59 |
| Cc1ccc2c(c1)C(NC1CC1)CC21CCNCC1.Cl (stereo unspecified) | -15.52 |
| O=C(NC1CCS(=O)(=O)C1)c1cn(C2CC2)c(=O)c2ccccc12 (stereo unspecified) | 62.62 |
| FC1(F)CCN(Cc2ccccn2)CC12CCN(c1cccnc1)C2.O=C(O)C(F)(F)F.O=C(O)C(F)(F)F.O=C(O)C(F)(F)F (stereo unspecified) | -10.62 |
| Cc1cc(N2CCN(Cc3cn(C)nc3C)CC2)cc(C2CCNC2)n1.Cl (stereo unspecified) | -5.922 |
| Cc1nc(CN2CCOCC3(CCN(c4ncccn4)CC3)C2)cs1.O=C(O)C(F)(F)F | -11.45 |
| Cc1cc(NC2CCCN(Cc3ccc(F)cc3)C2)n2nc(C)cc2n1 (stereo unspecified) | 55.79 |
| CN(Cc1ccco1)Cc1cncc2c1CCN(Cc1ccoc1)C2.Cl.Cl.Cl | -8.81 |
| O=C(O)C(F)(F)F.O=C(O)C(F)(F)F.c1cncc(-c2nnn3c2COCC(CNCC2CCOCC2)C3)c1 (stereo unspecified) | -15.79 |
| Cc1nc(-c2cncnc2C2CCCNC2)no1.Cl.Cl (stereo unspecified) | -15.54 |
| CN(C)S(=O)(=O)N1CCN(c2ccnc(N3CCCCC3)n2)CC1 | -3.243 |
